# PubChem BioAssay AID504652 (National Center for Advancing Translational Sciences (NCATS), 2011)
# Hit rate of the full screen: of about 360,000 compounds, about 11,000 (3.1%) were called active. Many of the other results were omitted from the sample, so actives are more common in it than they were. Unmarked numbers belong to inactive results. No stated cut-off is given here; in the data, active means activity change below about -30%; inactive means the rest.
# Target: D(1A) dopamine receptor (Homo sapiens) (UniProt P21728)
# Sequence (P21728 whole entry, looked up): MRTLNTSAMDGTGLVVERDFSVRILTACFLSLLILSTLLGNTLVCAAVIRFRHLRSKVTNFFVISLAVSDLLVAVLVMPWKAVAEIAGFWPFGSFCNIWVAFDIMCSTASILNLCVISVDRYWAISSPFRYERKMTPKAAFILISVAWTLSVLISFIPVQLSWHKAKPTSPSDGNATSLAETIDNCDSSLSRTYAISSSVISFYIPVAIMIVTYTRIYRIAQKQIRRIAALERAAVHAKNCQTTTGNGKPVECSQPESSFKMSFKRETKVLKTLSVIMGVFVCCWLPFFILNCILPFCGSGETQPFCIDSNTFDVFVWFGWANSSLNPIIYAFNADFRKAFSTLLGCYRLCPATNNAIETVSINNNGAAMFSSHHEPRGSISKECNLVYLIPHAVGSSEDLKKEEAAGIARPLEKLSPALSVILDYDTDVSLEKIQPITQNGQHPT
# Assay: Antagonist of Human D 1 Dopamine Receptor: qHTS
# Conditions: HEK293 TREx D1 cells, calcium flux, dopamine EC80; at 10 µM; hits give low values
# Procedure, shortened: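 Kinetic fluorescence of a calcium dye serves as the read-out. D1-expressing Hek293 Trex cells, induced overnight at 30 C, are exposed to compound for 180 s before an EC80 dopamine addition, then read 180 s further.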
# On the % scale 0 is the no-effect control and ±100 the full control effect.
row,SMILES,"activity change, negative = inhibition"
1,O=C(COc1ccc(Cl)cc1[N+](=O)[O-])N1CCCCC1,15.9%
2,O=C(CC1Oc2ccc(Cl)cc2NC1=O)NCc1ccccc1 (centres undefined),-13.4%
3,Cc1c(CN2CC[C@@H](N3CCN(c4ccccn4)CC3)[C@H](O)C2)[nH]c2ccc(F)cc12,-30.2% (active)
4,COC(=O)CSc1nnc(NC(=O)CCc2ccccc2)s1,5.96%
5,CC(C)Cn1c(=O)c2ccccc2n2c(CCC(=O)N3CCN(c4cccc(Cl)c4)CC3)nnc12,-9.12%
6,Cc1ccccc1NC(=S)N(CCCN1CCOCC1)Cc1cccs1,-5.87%
7,CCOc1ccccc1N(C)C(=O)c1cc2c(s1)-c1ccccc1OC2,7.49%
8,CC(=O)Nc1ccc(NS(=O)(=O)c2ccc3c(c2)NC(=O)CC(=O)N3)cc1,19.3%
9,Oc1ccc(-n2nnnc2SCc2c(F)cccc2Cl)cc1,-17.7%
10,CC(C)C(NC(=O)c1cccc(S(=O)(=O)N2CCOCC2)c1)C(=O)NCCc1ccccn1 (centres undefined),10.6%
11,CC1CN(C(=O)N2CCC(C(=O)NCc3cccs3)CC2)c2ccccc2O1 (centres undefined),-3.92%
12,COc1ccccc1Nc1nc(N)nc(N)c1S(=O)(=O)c1ccccc1,3.62%
13,O=S(=O)(c1cccc(Cn2nnc(-c3ccc(F)cc3)n2)c1)N1CCOCC1,-46.2% (active)
14,Cc1ccc(OCCSc2nc3ccc(NC(=O)COc4ccc(C)cc4)cc3s2)cc1,-5.49%
15,Cc1ccc(Cl)cc1NC(=O)C(C)n1nnc2sc(-c3ccccc3)cc2c1=O (centres undefined),-1.65%
16,COc1cccc(C(=O)N(Cc2cccc(Cl)c2)Cc2ccco2)c1,-12.2%
17,O=C(Nc1ccc2nc(SCC(=O)N3CCCc4ccccc43)sc2c1)c1ccc(F)cc1,-9.64%
18,CCOC(=O)c1cccc(NS(=O)(=O)c2cn(C)c(C)n2)c1,0.648%
19,COc1ccc(C)cc1S(=O)(=O)Nc1cc2c3c(c1)CCC(=O)N3CCC2,-35% (active)
20,Cc1nn2c(=O)cc(COC(=O)c3ccccc3NC(=O)COc3ccccc3C)nc2s1,-3.25%
21,Cc1ccc2onc(CC(=O)N3CCN(c4ccc(Cl)cc4)CC3)c2c1,-0.0287%
22,Cc1noc(C)c1-c1ccc2ncnc(NCc3ccc(F)c(F)c3)c2c1,-25.4%
23,CC(=O)N1CCc2cc(S(=O)(=O)NC(Cc3ccccc3)C(=O)NCc3ccc(C)cc3)ccc21 (centres undefined),7.72%

row,SMILES,"activity change, negative = inhibition"
1,CC(Nc1nc(C(F)(F)F)nc2ccccc12)c1cccs1 (centres undefined),-20.1%
2,N=c1n(Cc2ccc(Cl)cc2)c2ccccc2n1CC(O)c1ccco1 (centres undefined),-51.9% (active)
3,COc1ccc(CCNC(=O)c2ccc(CSCc3ccc(C)cc3)o2)cc1OC,-24.7%
4,COc1ccc(C(=O)N2CCC(c3nc4ccccc4o3)CC2)cc1,4.96%
5,COc1ccc(CNC(=O)C2CCN(S(C)(=O)=O)CC2)cc1,-17.7%
6,Cc1ccc(NC(=O)CN2CCc3ccccc3C2)cc1C,-59.1% (active)
7,CCOc1cccc(CNC(=O)c2ccc(N3CCCC3)c(NC(=O)Nc3ccccc3CC)c2)c1,4.78%
8,COC(=O)c1cc(NC(=O)c2cnc(SC)nc2-c2ccccc2)cc(C(=O)OC)c1,-16.6%
9,Brc1cccc(-c2nnn3c2nc(NC2CCCCC2)c2ccccc23)c1,11.9%
10,COc1ccc(C2=NC(c3ccncc3)=Nc3ccc(Br)cc3N2)cc1,-11.7%
11,COC(=O)[C@H](CC(C)C)NC(=O)N1CCCCC1C (some centres undefined),-78.1% (active)
12,O=C(NCc1ccco1)c1cccn2c(=O)c3c4c(sc3nc12)CCCC4,-112% (active)
13,CCOc1ccc(CNC(=O)c2cc(-c3ccc(Cl)s3)nc3ccccc23)cc1,13.1%
14,Cn1ccnc1SCC(=O)Nc1ccc2c(c1)OCCO2,7.91%
15,CC(C)(C)NC(=O)CSc1nnc(NC(=O)CCc2ccccc2)s1,-22.4%
16,CCOC(=O)N1CCc2c(sc3c2c(=O)n(-c2ccc(CC)cc2)c(=O)n3C)C1,5.44%
17,O=C(c1ccc(Oc2ccc(Cl)cc2)c([N+](=O)[O-])c1)N1CCCC1,-38.6% (active)
18,Cc1ccc(Cn2c(CNC(=O)Cc3cccc(C)c3)nc3cccnc32)cc1,-3.78%
19,CC(C)CCNC(=O)CCNS(=O)(=O)c1ccc(Cl)cc1,-17.7%
20,Cc1ccn(CC(=O)N2N=C(C(F)F)CC2(O)C(F)F)n1 (centres undefined),3.73%
21,O=C(CNC(=O)c1ccc(Cl)cc1Cl)OC(C(=O)Nc1cc(C(F)(F)F)ccc1Cl)c1ccccc1 (centres undefined),6.17%
22,Cc1ccc2nc(COc3ccccc3NC(=O)Nc3ccc(F)c(Cl)c3)cc(=O)n2c1,-18.5%
23,O=C(O)c1ccc(/C=C2\SC(=S)N(NC(=O)c3ccc(Br)cc3)C2=O)cc1,-2.74%

row,SMILES,"activity change, negative = inhibition"
1,Cc1ccc(NC(=O)c2ccc(S(=O)(=O)NCC3CCCO3)cc2)cc1C (centres undefined),-12%
2,Cc1cc(/C=C2\SC(=Nc3ccc(N4CCOCC4)cc3)N(C)C2=O)c(C)n1-c1cccnc1,-38% (active)
3,O=C(Cn1cnc2c(cnn2-c2ccccc2)c1=O)NCc1ccccc1,5.27%
4,CC(C)n1ncc2c(C(=O)Nc3ccc(CC#N)cc3)cc(C3CC3)nc21,-2.28%
5,O=C(Nc1ccc(Cl)cc1)OCc1cc(-c2ccccc2)on1,-17%
6,COC(=O)c1cnc(N2CCN(c3ccccc3OC)CC2)c2ccccc12,-2.99%
7,CCCCCCCCCCCCN1C(=O)CSC1c1cccnc1 (centres undefined),-34.3% (active)
8,CN(C)c1ccc(C(=O)NCC(=O)OC(C(=O)Nc2cc(C(F)(F)F)ccc2Cl)c2ccccc2)cc1 (centres undefined),-15.1%
9,CCc1ccccc1NC(=O)Cn1c(=O)n(CC2CCC(C(=O)NCCc3ccccc3)CC2)c(=O)c2ccccc21 (centres undefined),9.85%
10,O=C(COc1ccccc1)NCc1ccc2c(c1)CCN2C(=O)c1ccc(F)cc1,-7.02%
11,NS(=O)(=O)c1ccc(NC(=O)COc2ccc(S(=O)(=O)NC3CCCCC3)cc2)cc1,9.54%
12,COC(=O)C1=CN(C)C=C(C(=O)OC)C1c1ccc(Cl)cc1Cl,-50.3% (active)
13,Clc1cc(-c2ccc(/C=N/n3cnnc3)o2)ccc1Br,-8.28%
14,Cc1ccc(-c2nnc(Nc3ccc(OCC(N)=O)cc3)c3ccccc23)cc1S(=O)(=O)NCC1CCCO1 (centres undefined),-11.9%
15,Brc1cccc(-c2nnc3n2CCC3)c1,4.2%
16,CCC1(C)CC(=O)c2c(ccc3oc(C(=O)Nc4ccc(C(C)=O)cc4)c(C)c23)O1 (centres undefined),-2.38%
17,CCCn1nc(Oc2nc(NC(C)C)nc(N(C)C)n2)ccc1=O,-79.5% (active)
18,O=C(CCn1c(=O)[nH]c2ccccc2c1=O)NCCCN1CCN(c2cccc(Cl)c2)CC1,-49% (active)
19,O=C1CCCN1C(=O)COc1ccc([N+](=O)[O-])cc1,-83.3% (active)
20,O=C(OCc1cc(=O)n2ccsc2n1)C1(c2ccc(Cl)cc2)CC1,5.81%
21,CCn1c(C(=O)Nc2cc(Cl)ccc2C)cc2sc(Cl)cc21,-0.309%
22,COc1ccc(-c2noc(CCC(=O)N(C)c3ccccc3C)n2)cc1,-13%
23,COc1ccc(NC(C(=O)Nc2cccc(C(C)=O)c2)c2ccccc2)cc1 (centres undefined),0.474%

row,SMILES,"activity change, negative = inhibition"
1,[O-][n+]1onc2c1CCc1[nH]c(-c3ccccc3)nc1-2,-44.1% (active)
2,O=C1CCc2cc(S(=O)(=O)Nc3ccc(C(F)(F)F)cc3)cc3c2N1CC3,-8.34%
3,N/C(Cc1ccc([N+](=O)[O-])cc1)=N\OC(=O)C1CCCCC1,-11.7%
4,Cn1c(CNC(=O)c2ccccc2F)nnc1SCc1ccc(F)cc1,26.9%
5,CSc1ccc(NC(=O)Cn2nnnc2-c2ccccc2F)cc1,-8.36%
6,Cn1c(Cn2nnc3ccccc32)nnc1SCC(=O)c1ccccc1F,-30.4% (active)
7,Cc1ccc(NC(=O)c2nc(S(=O)(=O)Cc3cccc(C)c3)ncc2Cl)cc1,-29.3%
8,CC(=O)Nc1ccc(S(=O)(=O)N2CCCC2C(=O)O)cc1 (centres undefined),2.28%
9,CCCN1CN=C(NS(=O)(=O)c2ccc(NC(C)=O)cc2)NC1,-3.05%
10,CCC(C(=O)OCC(=O)Nc1ccccc1-c1ccccc1)c1ccccc1 (centres undefined),5.02%
11,CCN1CCN(c2ncc3c(n2)CC(c2ccccc2O)CC3=O)CC1 (centres undefined),0.271%
12,NS(=O)(=O)c1ccc(CCNc2nc(C(F)(F)F)nc3ccccc23)cc1,-36% (active)
13,Cc1c(Cl)cccc1NC(=O)C1CCCN(c2ncnc3onc(C)c23)C1 (centres undefined),-3.12%
14,COc1ccc(NC(=O)CCN2CCCC2)c(OC)c1,0.848%
15,CCOC(=O)C1CCCN(C(=O)c2cncc(Br)c2)C1 (centres undefined),-9.23%
16,CCc1cccc(CC)c1NC(=O)Cn1c(=O)c(-c2cc(C)ccc2NC(C)=O)nc2ccccc21,-15.1%
17,CCN(CC)C(=O)CCC(=O)Nc1ccc(C(=O)OC)cc1,-2.84%
18,CCc1ccc2oc(-c3ccc(C)c(NC(=O)/C=C/c4ccco4)c3)nc2c1,-0.213%
19,Cc1nc2sc(C)c(C)n2c(=O)c1S(=O)(=O)NCCc1ccc(Cl)cc1,-2.78%
20,O=C(c1cccs1)c1cn(CCOc2ccc(Cl)cc2)c2ccccc12,-2.17%
